In PubChem BioAssay (EPA / NIEHS):
Several values for one entry are separate records, joined by “and”; a condition that tells them apart may be missing. Equal values may be shown once. The source holds several records for some structures; these can differ, active in one and inactive in another. Activity calls are given as the source filed them. Rule for the calls: active = hit-call score of the fitted dose curve at least 0.9, where 1 is the maximum; inactive = score below 0.9.

Test: CCTE_Shafer_MEA_dev_network_spike_duration_std: CCTE's Neural Network Formation Assay for Standard Deviation of Network Spike Duration, Shafer Lab (AID 2284052);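 note: hits are decreases in network spike duration SD versus DMSO vehicle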
Description: CCTE_Shafer_MEA_dev assay is conducted using Axion Biosystems 48 well microelectrode array (MEA) plates and Maestro recording system. Each well of the MEA plate contains a grid of 16 microelectrodes embedded in the culture surface. Electrically active cells, such as neurons, can be cultured over the electrodes, and electrical activity in these cells can be recorded extracellularly. The spontaneous firing of neurons is captured from each electrode on a microsecond timescale providing both temporally and spatially precise data. […] The CCTE_Shafer_MEA_dev assay uses primary cultures of rat cortical neurons. Recordings are made on days post-plating 5, 7, 9 and 12. As these cultures mature over time, neural networks develop functional activity and form cohesive networks in which electrical activity can be highly coordinated. CCTE_Shafer_MEA_dev_network_spike_duration_std is 1 of 19 assay components of the CCTE_Shafer_MEA_dev assay. It measures the standard deviation of the duration of network spikes (temporally-clustered groups of action potential firing across multiple electrodes) during a recording in a microelectrode array (MEA) using Axion Biosystems Maestro 768 channel amplifier with the AxIS adaptive spike detector. To collapse across multiple recordings made on days post-plating 5, 7, 9 and 12, the trapezoidal area-under-the-curve of the component is calculated.Data from the assay component CCTE_Shafer_MEA_dev_network_spike_duration_std was analyzed into 1 assay endpoint. This assay endpoint, CCTE_Shafer_MEA_dev_network_spike_duration_std, was analyzed in the negative analysis fitting direction relative to DMSO as the negative control and baseline of activity. Using a type of functional reporter, gain or loss-of-signal activity can be used to understand electrical activity.
On the day prior to culture, each well was coated thoroughly with 150 uL of 0.05% polyethyleneimine (PEI, Sigma Cat P3143) in 50 mM HEPES (Sigma Cat H7523) at a pH of 8. The plate was incubated at 37C for one hour. PEI was rinsed out with 500 uL of sterile water three times. Plates were stored at 4C until the day of culture. This culture was plated at a seeding density of 1.5 x 10^5 cells/well on a 48-well MEA plate, prepared as described above. Cells were administered via a 25 uL media/laminin ([…]; Sigma Cat L2020-1MG) drop directly onto the microelectrode array, as adding the cells with the laminin results in better attachment than pre-coating with laminin. After 2 hours, an additional 475 uL of cortical media was added and the cells returned to the incubator. Exposure starts at day 0 of plating and is continued over twelve days of network development until the experiment is terminated. Cells are fed with fresh medium on DIV 5 and 9, following the recordings on those days. The entire volume of media in the well is exchanged and any vehicle or compound treatment is renewed. Complete details are found in OP-NHEERL/ISTD/SBB/TJS/2015-03-r0 (available on request, email shafer.tim@epa.gov). Measurement of the electrical activity is non-invasive, and recordings can be made from the same plate over multiple different days of the culture. In cortical neurons, this allows for the measurement of extracellular action potentials over the period during which networks form in the MEA plate.

Question: Which outcome does the source give for ClC1=C(Cl)[C@]2(Cl)[C@@H]3[C@@H](Cl)[C@H]4O[C@H]4[C@@H]3C1(Cl)C2(Cl)Cl here?
Answer: inactive

Question: With ClC1=C(Cl)[C@]2(Cl)[C@@H]3[C@H]4C[C@H]([C@@H]5O[C@H]45)[C@@H]3[C@@]1(Cl)C2(Cl)Cl as the molecule, how does the outcome read?
Answer: inactive

Question: With CCOP(=S)(OCC)SCSC(C)(C)C as the molecule, how does the outcome read?
Answer: inactive

Question: And the AC50?
Answer: 16.2 µM (active)

Question: For CCC(C)(c1ccc(O)cc1)c1ccc(O)cc1, which outcome is on record?
Answer: inactive

Question: Which outcome does the source give for Clc1ccc(C(c2ccccc2Cl)C(Cl)(Cl)Cl)cc1 (configuration not stated) here?
Answer: inactive

Question: For CO/C=C(/C(=O)OC)c1ccccc1COc1cccc(C(F)(F)F)n1, which AC50 is on record?
Answer: 246 nM (active) and 245 nM (active)

Question: For O=C(O)C(F)(F)C(F)(F)C(F)(F)C(F)(F)C(F)(F)C(F)(F)C(F)(F)C(F)(F)F, which outcome is on record?
Answer: inactive

Question: With c1cc2ccc3cccc4ccc(c1)c2c34 as the molecule, how does the outcome read?
Answer: inactive

Question: Which outcome does the source give for COc1ccc(O)c(C(C)(C)C)c1 here?
Answer: inactive

Question: With C=CC(N)=O as the molecule, how does the outcome read?
Answer: inactive

Question: For O=S(=O)(O)C(F)(F)C(F)(F)C(F)(F)C(F)(F)C(F)(F)C(F)(F)F, which outcome is on record?
Answer: inactive

Question: For NS(=O)(=O)C(F)(F)C(F)(F)C(F)(F)C(F)(F)C(F)(F)C(F)(F)C(F)(F)C(F)(F)F, which outcome is on record?
Answer: inactive

Question: For ClC1=C(Cl)[C@]2(Cl)[C@@H]3[C@@H]4C[C@@H]([C@H]5O[C@@H]45)[C@@H]3[C@@]1(Cl)C2(Cl)Cl, which AC50 is on record?
Answer: 3.38 µM (active)

Question: Which outcome does the source give for O=C(O)C(F)(F)C(F)(F)C(F)(F)C(F)(F)C(F)(F)F here?
Answer: inactive

Question: With Oc1ccc(C(c2ccc(O)cc2)(C(F)(F)F)C(F)(F)F)cc1 as the molecule, how does the outcome read?
Answer: inactive

Question: Which outcome does the source give for O=S(=O)(O)C(F)(F)C(F)(F)C(F)(F)C(F)(F)F here?
Answer: inactive
